The text below walks through data of PubChem BioAssay (EPA / NIEHS).

The source made the active and inactive calls. Rule for the calls: active = hit-call score of the fitted dose curve at least 0.9, where 1 is the maximum; inactive = score below 0.9.

Sequence of Transcription factor Sp1 (Homo sapiens) (P08047 whole entry, looked up): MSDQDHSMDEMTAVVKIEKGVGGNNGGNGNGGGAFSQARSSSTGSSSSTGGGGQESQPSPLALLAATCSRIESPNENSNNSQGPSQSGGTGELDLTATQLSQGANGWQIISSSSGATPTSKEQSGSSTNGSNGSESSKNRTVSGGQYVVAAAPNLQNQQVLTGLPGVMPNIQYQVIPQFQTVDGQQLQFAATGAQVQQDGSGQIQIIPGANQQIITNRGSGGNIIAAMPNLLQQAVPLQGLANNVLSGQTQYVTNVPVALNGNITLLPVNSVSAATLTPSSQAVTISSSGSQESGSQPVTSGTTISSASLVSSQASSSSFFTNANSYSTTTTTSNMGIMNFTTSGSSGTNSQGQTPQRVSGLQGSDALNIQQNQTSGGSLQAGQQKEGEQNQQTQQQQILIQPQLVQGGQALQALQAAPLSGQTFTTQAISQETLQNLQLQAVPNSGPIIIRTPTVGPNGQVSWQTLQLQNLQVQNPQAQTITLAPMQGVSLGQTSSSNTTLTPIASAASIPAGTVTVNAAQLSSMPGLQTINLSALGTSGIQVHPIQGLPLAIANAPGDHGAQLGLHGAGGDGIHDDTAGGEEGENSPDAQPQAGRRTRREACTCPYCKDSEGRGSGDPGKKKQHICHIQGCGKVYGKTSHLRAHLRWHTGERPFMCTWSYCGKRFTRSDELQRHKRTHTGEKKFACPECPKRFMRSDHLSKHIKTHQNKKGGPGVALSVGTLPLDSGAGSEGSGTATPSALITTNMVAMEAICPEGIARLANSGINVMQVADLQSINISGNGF
Sequence of Signal transducer and activator of transcription 3 (Homo sapiens) (P40763 whole entry, looked up, the tested form may be a part): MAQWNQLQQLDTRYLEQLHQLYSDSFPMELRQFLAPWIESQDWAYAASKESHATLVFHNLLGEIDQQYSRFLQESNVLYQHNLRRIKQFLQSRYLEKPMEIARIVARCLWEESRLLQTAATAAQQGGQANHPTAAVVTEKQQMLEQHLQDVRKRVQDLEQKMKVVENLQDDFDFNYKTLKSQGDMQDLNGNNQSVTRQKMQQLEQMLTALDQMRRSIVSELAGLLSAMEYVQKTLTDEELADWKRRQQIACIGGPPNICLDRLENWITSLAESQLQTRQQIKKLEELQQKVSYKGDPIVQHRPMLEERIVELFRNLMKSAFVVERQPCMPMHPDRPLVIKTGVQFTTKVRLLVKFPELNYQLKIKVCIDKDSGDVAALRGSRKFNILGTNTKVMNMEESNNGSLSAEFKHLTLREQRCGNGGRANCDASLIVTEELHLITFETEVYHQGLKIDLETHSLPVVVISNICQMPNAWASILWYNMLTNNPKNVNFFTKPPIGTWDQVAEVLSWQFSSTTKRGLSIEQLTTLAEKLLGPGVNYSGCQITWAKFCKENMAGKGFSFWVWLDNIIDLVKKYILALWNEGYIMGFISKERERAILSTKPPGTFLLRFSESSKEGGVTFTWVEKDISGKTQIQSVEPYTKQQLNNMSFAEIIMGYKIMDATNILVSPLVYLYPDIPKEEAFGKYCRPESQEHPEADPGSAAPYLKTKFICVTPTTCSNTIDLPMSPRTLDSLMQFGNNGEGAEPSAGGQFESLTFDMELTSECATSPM

The first assay concerns the target Transcription factor Sp1 (Homo sapiens) (UniProt P08047). Kind of assay: ATG_Sp1_CIS: Attagene CIS-FACTORIAL HepG2 Assay for human Specificity Protein 1 (Sp1) (AID 2282961). Particulars: HepG2 Sp1 cis-reporter transcription, actives raise or lower the signal. In short, it runs like this: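 Transient MRTU-transfected HepG2, 24 h compound exposure. Total RNA → oligo(dT) RT → PCR of reporter → 6-FAM primer extension → HpaI digest → CE. Endpoint fitted both directions vs DMSO.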
With `O=C1O[C@@H]2[C@@H](O)[C@H](O)O[C@@H]2[C@H]1O`, the molecule was called inactive.

Turning to `NCCCN1CCOCC1`, the molecule was called inactive.

As to `CCCCCCCCCCCCCC(=O)O`, the call was inactive.

Regarding `CCCC(=O)C(C)=O`, the call was inactive.

`CNC(=O)Oc1ccc2c(c1)[C@]1(C)CCN(C)[C@@H]1N2C`: the call was inactive.

As to `BrC1CCC(Br)C(Br)CCC(Br)C(Br)CCC1Br` (stereo not drawn), the AC50 (in general, the concentration at which the activity in the assay is half-maximal) is 87 µM (active).

As to `CC1CCC2CC1C2(C)C` (stereo not drawn), the call was inactive.

Consider `CCCC(=O)c1cc(O)c(O)cc1O`, for which the molecule was called inactive.

For the molecule `COC(=O)C1=C(C)NC(C)=C(C(=O)OCCN(C)Cc2ccccc2)C1c1cccc([N+](=O)[O-])c1` (stereo not drawn), the outcome was inactive.

`C[Si](O[Si](C)(C)C)O[Si](C)(C)C`: the molecule was called inactive.

As to `C=CCOC(=O)CCC1CCCCC1`, the molecule was called inactive.

With `O=Cc1ccc(F)cc1`, the call was inactive.

Regarding `O=C(O)CCCCCCCCCCC(=O)O`, the molecule was classed as inactive.

For the molecule `CC(CCO)CCc1ccccc1` (stereo not drawn), the molecule was classed as inactive.

`CC1=CCC2C(C1)C2(C)C` (stereo not drawn): the outcome was inactive.

Regarding `COC(C(=O)O)c1ccccc1` (stereo not drawn), the outcome was inactive.

`Clc1cccc(Cl)n1`: the call was inactive.

`COc1ccc(OC)c(OC)c1`: the molecule was called inactive.

As for `CC(C)=CCCC(C)CC=O` (stereo not drawn), the result was inactive.

As for `CC(C)(Oc1ccc(CCNC(=O)c2ccc(Cl)cc2)cc1)C(=O)O`, the outcome was inactive.

Turning to `Nc1ccc(F)c([N+](=O)[O-])c1`, the result was inactive.

Regarding `CC(CC(C)(C)C)CC(C)(C)CC(C)(C)C` (stereo not drawn), the molecule was called inactive.

In the case of `Cc1cccc(C)c1C`, the outcome was inactive.

Take `COc1c(Cl)c(Cl)c(Cl)c(Cl)c1Cl`: the outcome was inactive.

`CC(C)=CCC[C@H](C)CC=O`: the call was inactive.

For `O=C1c2ccccc2C(=O)N1SC1CCCCC1`, the AC50 is 59.1 µM (active).

As to `CCCCC/C=C/C=C/C=O`, the result was inactive.

As for `CCCCNC(=O)NS(=O)(=O)c1ccc(C)cc1`, the result was inactive.

Regarding `CC(=O)C(C)=O`, the result was inactive.

`O=C(O)c1snc(Cl)c1Cl`: the molecule was classed as inactive.

In the case of `NCCOCCO`, the call was inactive.

As for `CC(=O)O[C@]1(C(C)=O)CC[C@H]2[C@@H]3C[C@H](C)C4=CC(=O)CC[C@]4(C)[C@H]3CC[C@@]21C`, the molecule was called inactive.

Turning to `COc1cccc(OC)c1`, the molecule was called inactive.

`C=C(C)C(=O)OCCOC(=O)CC(C)=O`: the outcome was inactive.

Test system in the next assay: not listed separately
Kind of assay: ATG_SREBP_CIS: Attagene CIS-FACTORIAL HepG2 Assay for human Sterol Regulatory Element Binding (SREBP) (AID 2282962). To be noted: HepG2 Attagene cis-factorial SREBP reporter, mRNA; actives raise or lower the signal. The method, boiled down: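 Endogenous factor activity is measured in HepG2 through multiplexed reporter units under cis-element control. Following a 24 h incubation, reporter transcripts are reverse-transcribed, PCR-amplified and sized by capillary electrophoresis; activity is fitted in both directions relative to DMSO.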
For the molecule `O=C1O[C@@H]2[C@@H](O)[C@H](O)O[C@@H]2[C@H]1O`, the call was inactive.

As to `NCCCN1CCOCC1`, the molecule was classed as inactive.

Consider `CCCCCCCCCCCCCC(=O)O`, for which the AC50 is 54.9 µM (active).

Take `CCCC(=O)C(C)=O`: the molecule was classed as inactive.

On to `COC(=O)c1ccc(C)cc1`, for which the molecule was classed as inactive.

As for `CNC(=O)Oc1ccc2c(c1)[C@]1(C)CCN(C)[C@@H]1N2C`, the molecule was called inactive.

For the molecule `BrC1CCC(Br)C(Br)CCC(Br)C(Br)CCC1Br` (stereo not drawn), the AC50 is 53.7 µM (active).

Take `CC1CCC(C(C)(C)O)CC1` (stereo not drawn): the molecule was classed as inactive.

Take `CC1CCC2CC1C2(C)C` (stereo not drawn): the molecule was called inactive.

As to `CCCC(=O)c1cc(O)c(O)cc1O`, the call was inactive.

`COC(=O)C1=C(C)NC(C)=C(C(=O)OCCN(C)Cc2ccccc2)C1c1cccc([N+](=O)[O-])c1` (stereo not drawn): the result was inactive.

Turning to `C[Si](O[Si](C)(C)C)O[Si](C)(C)C`, the result was inactive.

On to `C=CCOC(=O)CCC1CCCCC1`, for which the call was inactive.

Turning to `O=Cc1ccc(F)cc1`, the result was inactive.

On to `O=C(O)CCCCCCCCCCC(=O)O`, for which the result was inactive.

Turning to `CC(CCO)CCc1ccccc1` (stereo not drawn), the molecule was classed as inactive.

For the molecule `CC1=CCC2C(C1)C2(C)C` (stereo not drawn), the outcome was inactive.

`COC(C(=O)O)c1ccccc1` (stereo not drawn): the result was inactive.

In the case of `OCc1cccnc1`, the call was inactive.

Turning to `Clc1cccc(Cl)n1`, the outcome was inactive.

Regarding `COc1ccc(OC)c(OC)c1`, the outcome was inactive.

For the molecule `CC(C)=CCCC(C)CC=O` (stereo not drawn), the molecule was classed as inactive.

Consider `CC(C)(Oc1ccc(CCNC(=O)c2ccc(Cl)cc2)cc1)C(=O)O`, for which the call was inactive.

Turning to `Nc1ccc(F)c([N+](=O)[O-])c1`, the molecule was classed as inactive.

`CC(CC(C)(C)C)CC(C)(C)CC(C)(C)C` (stereo not drawn): the molecule was classed as inactive.

`Cc1cccc(C)c1C`: the molecule was classed as inactive.

With `COc1c(Cl)c(Cl)c(Cl)c(Cl)c1Cl`, the call was inactive.

Take `Cc1c(N(C)C)c(=O)n(-c2ccccc2)n1C`: the molecule was classed as inactive.

Take `CC(C)=CCC[C@H](C)CC=O`: the molecule was called inactive.

Turning to `O=C1c2ccccc2C(=O)N1SC1CCCCC1`, the molecule was classed as inactive.

With `CCCCC/C=C/C=C/C=O`, the outcome was inactive.

`CCCCNC(=O)NS(=O)(=O)c1ccc(C)cc1`: the result was inactive.

In the case of `CC(=O)C(C)=O`, the call was inactive.

On to `O=C(O)c1snc(Cl)c1Cl`, for which the call was inactive.

`NCCOCCO`: the molecule was classed as inactive.

Take `CC(=O)O[C@]1(C(C)=O)CC[C@H]2[C@@H]3C[C@H](C)C4=CC(=O)CC[C@]4(C)[C@H]3CC[C@@]21C`: the result was inactive.

Regarding `COc1cccc(OC)c1`, the result was inactive.

Turning to `C=C(C)C(=O)OCCOC(=O)CC(C)=O`, the molecule was called inactive.

Another assay addresses Signal transducer and activator of transcription 3 (Homo sapiens) (UniProt P40763). Briefly: ATG_STAT3_CIS: Attagene CIS-FACTORIAL HepG2 Assay for human Signal Transducer and Activator of Transcription 3 (STAT3) (AID 2282963). Particulars: HepG2, Attagene cis-factorial STAT3 reporter transcription; actives raise or lower the signal. The method, boiled down:
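Fluorescence intensity of 6-FAM-labelled reporter fragments, separated by capillary electrophoresis after RT-PCR, gave the signal. Cells were HepG2 transfected with cis-element reporter units and treated 24 h; fitting was bidirectional relative to DMSO.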
For `O=C1O[C@@H]2[C@@H](O)[C@H](O)O[C@@H]2[C@H]1O`, the molecule was called inactive.

Turning to `NCCCN1CCOCC1`, the molecule was called inactive.

For the molecule `CCCCCCCCCCCCCC(=O)O`, the result was inactive.

On to `CCCC(=O)C(C)=O`, for which the call was inactive.

Turning to `COC(=O)c1ccc(C)cc1`, the call was inactive.

For the molecule `CNC(=O)Oc1ccc2c(c1)[C@]1(C)CCN(C)[C@@H]1N2C`, the molecule was classed as inactive.

In the case of `BrC1CCC(Br)C(Br)CCC(Br)C(Br)CCC1Br` (stereo not drawn), the call was inactive.

As for `CC1CCC(C(C)(C)O)CC1` (stereo not drawn), the result was inactive.

Turning to `CC1CCC2CC1C2(C)C` (stereo not drawn), the molecule was called inactive.

Consider `CCCC(=O)c1cc(O)c(O)cc1O`, for which the result was inactive.

Consider `COC(=O)C1=C(C)NC(C)=C(C(=O)OCCN(C)Cc2ccccc2)C1c1cccc([N+](=O)[O-])c1` (stereo not drawn), for which the outcome was inactive.

Regarding `C[Si](O[Si](C)(C)C)O[Si](C)(C)C`, the molecule was classed as inactive.

In the case of `C=CCOC(=O)CCC1CCCCC1`, the molecule was called inactive.

Take `O=Cc1ccc(F)cc1`: the molecule was called inactive.

Consider `O=C(O)CCCCCCCCCCC(=O)O`, for which the molecule was classed as inactive.

Turning to `CC(CCO)CCc1ccccc1` (stereo not drawn), the outcome was inactive.

On to `CC1=CCC2C(C1)C2(C)C` (stereo not drawn), for which the outcome was inactive.

On to `COC(C(=O)O)c1ccccc1` (stereo not drawn), for which the molecule was classed as inactive.

As for `OCc1cccnc1`, the call was inactive.

As to `Clc1cccc(Cl)n1`, the result was inactive.

Turning to `COc1ccc(OC)c(OC)c1`, the molecule was called inactive.

As for `CC(C)=CCCC(C)CC=O` (stereo not drawn), the molecule was called inactive.

For the molecule `CC(C)(Oc1ccc(CCNC(=O)c2ccc(Cl)cc2)cc1)C(=O)O`, the call was inactive.

In the case of `Nc1ccc(F)c([N+](=O)[O-])c1`, the call was inactive.

Take `COc1c(Cl)c(Cl)c(Cl)c(Cl)c1Cl`: the molecule was classed as inactive.

Take `Cc1c(N(C)C)c(=O)n(-c2ccccc2)n1C`: the outcome was inactive.

As to `CC(C)=CCC[C@H](C)CC=O`, the molecule was called inactive.

As to `O=C1c2ccccc2C(=O)N1SC1CCCCC1`, the concentration at half-maximal activity (AC50) was 145 µM (active).

In the case of `CCCCC/C=C/C=C/C=O`, the molecule was called inactive.

Turning to `CCCCNC(=O)NS(=O)(=O)c1ccc(C)cc1`, the molecule was classed as inactive.

Take `CC(=O)C(C)=O`: the result was inactive.

Take `O=C(O)c1snc(Cl)c1Cl`: the molecule was called inactive.

Turning to `NCCOCCO`, the molecule was classed as inactive.

As to `CC(=O)O[C@]1(C(C)=O)CC[C@H]2[C@@H]3C[C@H](C)C4=CC(=O)CC[C@]4(C)[C@H]3CC[C@@]21C`, the molecule was classed as inactive.

As for `COc1cccc(OC)c1`, the molecule was called inactive.

In the case of `C=C(C)C(=O)OCCOC(=O)CC(C)=O`, the result was inactive.
